An excerpt weighted towards active compounds, which were near 11% of everything screened.
HP1b chromo inh – inhibitors of HP1-beta chromodomain binding to methylated histone tails | AlphaScreen HP1-beta / biotin-H3K9me3 peptide binding | 0.56% of 390,000 active | P83916 | Potency, µM (top dose mostly 114 µM), actives largely listed as inhibitors; note: nearly all actives have a fitted effect of over 70% in size
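Compound inhibition of the preformed complex between 50 nM HP1-beta and 50 nM biotinylated H3K9me3 peptide was read by AlphaScreen. Buffer was PBS pH 7.4 with 0.01% Tween-20. Incubations ran 30 min at room temperature, with 10 ug/mL donor/acceptor beads.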
BAZ2B inh – blocks human BAZ2B. Q9UIF8. 4.4% of 360,000 active. AID 504333. Potency, µM (titrated, usually from 114 µM), most hits filed as inhibitors. AlphaScreen BAZ2B-H3K14Ac peptide displacement; note: nearly all actives have a fitted effect of over 60% in size
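Inhibition is scored as reduced AlphaScreen emission. The BAZ2B/b-H3(5-23)K14Ac complex (50 nM each) in PBS pH 7.4, 0.01% Tween-20 meets compound (up to 110 uM) for 30 min at RT before bead addition.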
G9a block – G9a (human) methyltransferase inhibition. G9a H3K9 monomethylation, AlphaScreen, 2 h. Potency, µM (top dose mostly 102 µM), actives largely listed as inhibitors. 8.8% of 350,000 active; note: nearly all actives have a fitted effect of over 75% in size
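Enzyme 20 nM + cpd, 15 min RT; add b-H3K9 pep 500 nM / SAM 20 uM; 2 h RT; anti-H3K9me1 Ab 0.5 ug/mL + SA donor / anti-rabbit acceptor beads 20 ug/mL each, 10 min; AlphaScreen read.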
JMJD2A Tudor inh – JMJD2A Tudor domain (human) inhibition; AlphaScreen JMJD2A-Tudor / H3K4me3 peptide binding; Potency, µM (titrated, usually from 114 µM), most hits filed as inhibitors; 4.4% of 390,000 active; AID 504339; note: nearly all actives have a fitted effect of over 50% in size
L3MBTL1 inh – blocks human L3MBTL1; 0.66% of 230,000 active; Q9Y468; Potency, µM (doses to about 57.1 µM), actives largely listed as inhibitors; AID 485360; AlphaScreen L3MBTL1–H3K9me1 peptide binding; note: nearly all actives have a fitted effect of over 60% in size
Target sequence (Q9Y468 whole entry, looked up): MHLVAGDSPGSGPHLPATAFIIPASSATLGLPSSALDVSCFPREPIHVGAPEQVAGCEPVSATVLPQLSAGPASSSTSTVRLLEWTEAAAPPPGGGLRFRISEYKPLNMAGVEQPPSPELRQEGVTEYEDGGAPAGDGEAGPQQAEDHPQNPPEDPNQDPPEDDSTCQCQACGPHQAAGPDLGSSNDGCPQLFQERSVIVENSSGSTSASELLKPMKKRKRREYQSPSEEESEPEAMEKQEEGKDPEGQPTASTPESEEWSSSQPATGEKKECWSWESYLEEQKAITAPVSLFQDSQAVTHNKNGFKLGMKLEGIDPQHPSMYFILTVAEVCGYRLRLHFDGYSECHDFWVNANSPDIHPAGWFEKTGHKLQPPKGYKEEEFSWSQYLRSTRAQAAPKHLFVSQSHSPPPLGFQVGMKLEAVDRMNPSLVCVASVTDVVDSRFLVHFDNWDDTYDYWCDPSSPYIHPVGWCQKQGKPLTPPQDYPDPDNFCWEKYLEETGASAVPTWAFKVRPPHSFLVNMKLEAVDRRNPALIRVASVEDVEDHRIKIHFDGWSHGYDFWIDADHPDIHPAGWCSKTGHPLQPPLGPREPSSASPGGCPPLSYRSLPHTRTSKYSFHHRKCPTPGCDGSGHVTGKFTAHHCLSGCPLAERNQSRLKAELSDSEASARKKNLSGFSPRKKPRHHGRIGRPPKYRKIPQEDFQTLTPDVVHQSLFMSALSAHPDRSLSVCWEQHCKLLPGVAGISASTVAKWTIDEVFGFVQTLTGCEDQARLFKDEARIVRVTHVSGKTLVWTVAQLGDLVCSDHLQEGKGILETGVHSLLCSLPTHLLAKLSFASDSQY
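L3MBTL1 (50 nM) pre-complexed 30 min with biotinylated H3(1-15)K9me1 peptide (75 nM), then compounds added for 30 min at room temperature; AlphaScreen streptavidin donor/nickel chelate acceptor beads (10 ug/mL final) read after 30 min dark incubation.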
Large screens that a line does not name were inactive. Calls come from the whole dose curve; as a rule, active = well fitted inhibition curve with a large enough effect; inconclusive = small, poorly fitted or top-dose-only effect; inactive = no such curve, though single readings can be large or run the other way.

Cn1c(SCC(=O)NC(=O)Cc2ccccc2)nnc1-c1ccc(F)cc1	none (no result: BAZ2B inh, G9a block)
CCOC(=O)C1CCCN(C(=O)C2CCN(S(=O)(=O)c3c(C)noc3/C=C/c3ccc(C)cc3)CC2)C1 (configuration not stated)	none (no result: L3MBTL1 inh)
COc1cc(C(=O)Nc2ccc3c(c2)CCCN3C(=O)c2ccco2)c([N+](=O)[O-])cc1OC	none
COc1ccc(S(=O)(=O)N2CCN(S(=O)(=O)c3c(F)cccc3F)CC2)cc1	none (no result: HP1b chromo inh)
CCN1CCN(c2ccc(S(=O)(=O)N3CCCCC3)cc2NC(=O)/C=C/c2ccc([N+](=O)[O-])cc2)CC1	HP1b chromo inh inconclusive, BAZ2B inh inconclusive, G9a block 17.8µM, JMJD2A Tudor inh inconclusive
COc1ccc(OC)c(NC(=O)CN2CCCN(Cc3ccccc3Cl)S2(=O)=O)c1	BAZ2B inh inconclusive (no result: L3MBTL1 inh)
COCCNCC(=O)Nc1ccc(C)c(S(=O)(=O)N2CCCCC2)c1	HP1b chromo inh inconclusive, G9a block 8.91µM, JMJD2A Tudor inh 35.5µM (no result: BAZ2B inh)
CCCNC(=S)Nc1ccc2nc(-c3ccccn3)c(-c3ccccn3)nc2c1	G9a block 13µM
COc1ccc(CN2CCN(C(=O)c3cccs3)CC2)cc1Br	HP1b chromo inh inconclusive, BAZ2B inh 50µM, G9a block 35µM, JMJD2A Tudor inh 35µM
CS/C(Nc1cc(Cl)ccc1Cl)=C(/C#N)C(=O)c1ccco1	BAZ2B inh 56.2µM, G9a block 14.1µM, JMJD2A Tudor inh inconclusive
CC(C)Oc1ccc(CNC(=O)Nc2ccc3c(c2)N(C)C(=O)c2ccccc2S3)cc1	none (no result: L3MBTL1 inh)
CCOC(=O)C1=C(COC(=O)CCOc2ccc(C)cc2)NC(=O)NC1C (configuration not stated)	none
COc1ccc(OC)c(C2C(C(=O)Nc3ccc(C)cc3C)=C(C)Nc3c(C(=O)Nc4ccc(F)cc4)cnn32)c1 (configuration not stated)	none (no result: L3MBTL1 inh)
CCO/C=C1/C(=O)N(C)C(=O)c2cc(OC)ccc21	G9a block 3.55µM (no result: L3MBTL1 inh)
CCn1c(CNC(=O)c2cccs2)n[nH]c1=S	HP1b chromo inh inconclusive, G9a block inconclusive, JMJD2A Tudor inh 8.9µM
Cc1cc(C)cc(-n2nnc(-c3nc(-c4ccccc4F)no3)c2C)c1	none (no result: L3MBTL1 inh)
[O-][n+]1c(/C=C/c2ccccc2)ccc2ccccc21	BAZ2B inh inconclusive
COc1ccc(Cl)cc1NC(=O)CCCn1c(C)c2cnn(-c3ccccc3)c(=O)c2c1C	none (no result: L3MBTL1 inh)
CCOc1ccc2nc(COC(=O)c3ccncc3)c(C(=O)c3ccccc3)[n+]([O-])c2c1	BAZ2B inh inconclusive (no result: G9a block)
O=C(CCCn1c(=S)[nH]c2ccccc2c1=O)N1CCOCC1	BAZ2B inh inconclusive, JMJD2A Tudor inh 22µM
Cc1ccc(C)c(NC(=O)CN(C)C(C)C(=O)N2CC(C)CC(C)C2)c1 (configuration not stated)	G9a block 56µM
COc1ccc(OCC(=O)NNC(=O)c2cccnc2)cc1	BAZ2B inh inconclusive
COc1ccccc1-n1cnnc1SCc1csc(-c2ccccc2)n1	none (no result: L3MBTL1 inh)
Cc1ccc(-n2c(C)cc(C(=O)OCC(=O)N(C)C3CCS(=O)(=O)C3)c2C)cc1 (configuration not stated)	BAZ2B inh inconclusive, G9a block 50µM
Cc1cc(N2CCCC2)ccc1NC(=O)CN1C(=O)NC(C)(c2ccccc2)C1=O (configuration not stated)	BAZ2B inh 25µM, JMJD2A Tudor inh inconclusive (no result: G9a block, L3MBTL1 inh)
CC(C)(C)C(=O)Nc1sc2c(c1C#N)CCN(Cc1ccccc1)C2	none
Cc1cccc(CS(=O)(=O)CC2Nc3ccc(C(=O)NCc4ccccc4Cl)cc3NC2=O)c1 (configuration not stated)	G9a block inconclusive (no result: L3MBTL1 inh)
CC(=O)c1cc2c(cc1NC(=O)CN1CCCCC1C)OCO2 (configuration not stated)	HP1b chromo inh inconclusive, BAZ2B inh 79µM, G9a block 13µM, JMJD2A Tudor inh 20µM (no result: L3MBTL1 inh)
Cc1ccc(S(=O)(=O)Nc2c(O)c3ccccc3oc2=O)cc1C	G9a block 50µM (no result: L3MBTL1 inh)
Oc1ccc(C=NNC(=S)Nc2cccnc2)nc1	JMJD2A Tudor inh 10µM (no result: BAZ2B inh, G9a block, L3MBTL1 inh)
COc1cc(/C=N/Nc2snc(SC)c2C#N)ccc1O	G9a block inconclusive
CN1C=CC=C/C1=C1\SC(=S)N(c2ccccc2)C1=O	BAZ2B inh inconclusive, G9a block 18µM
CC(=O)Nc1ccc(NCN2C(=O)[C@@H]3[C@H]4CC[C@H](C4)[C@@H]3C2=O)cc1	none
CNC(=O)c1ccc2nc(-c3ccco3)c(-c3ccco3)nc2c1	HP1b chromo inh 18µM, JMJD2A Tudor inh 18µM (no result: BAZ2B inh, G9a block, L3MBTL1 inh)
CCN(CC)c1ccc(/C=N/Nc2nc(C)cc(=O)[nH]2)c(O)c1	none
